Compounds without any hit were thinned out: in the full panel of roughly 79,000, 15% have a hit. Active and inactive are the calls of the source. No stated cut-off is given here; in the data, active means growth inhibition above about 70%; inactive means the rest.
Assay: NCI Yeast Anticancer Drug Screen. Data for the mec2-1 strain (AID 157)
Conditions: S. cerevisiae mec2-1 strain, at 50.0 µM, hits give high values
Protocol: Growth inhibition of yeast strains with defined genetic alterations is measured as a screen for potential anti-cancer activity. Selected strains with alterations in DNA damage repair or cell cycle control were exposed to compounds and growth inhibition was measured relative to vehicle treated controls. The strain used in this assay is mec2-1

Compound	growth inhibition
CCCCOP(=S)(OCCCC)Oc1ccc(Cl)cc1Cl	-41.4% (inactive)
CCOC(=O)/C=C1/C=C(C)CC(C)(C)C1 (tested in a mixture with another compound)	-58.7% (inactive)
Oc1ccccc1C=NCCN=Cc1ccccc1O.[Cu]	-25.9% (inactive)
O=C(Cc1ccccc1)OCC1CCCO1 (stereo not given)	-6.6% (inactive)
CCOP(=S)(Oc1ccccc1[N+](=O)[O-])c1ccccc1 (stereo not given)	7.4% (inactive)
CC1=NCCc2c1[nH]c1cc(O)ccc21	-28.1% (inactive)
CS(=N)(=O)CCC(N)P(=O)(O)O (stereo not given)	-37.6% (inactive)
S=C(N/N=C\c1cccc(I)c1)NC1CN2CCC1CC2 (stereo not given)	3.25% (inactive)
CCCOP1(=O)C=C(O)C(Cl)=C(C)C1 (stereo not given)	-15.4% (inactive)
N#CC1(c2ccccc2)CCN(C2(c3ccccc3)CCCCC2)CC1	-30.2% (inactive)
CCOC(=O)C(Cc1ccc(N(CCCl)CCCl)cc1)NC(=O)C(C)NC(C)=O (stereo not given)	-7.3% (inactive)
CC1(C)CN=C(Nc2ccc(F)c(Cl)c2)S1	1.15% (inactive)
CC(I)C(N)=O (stereo not given)	-19.7% (inactive)
CCC1CN1CCC(=O)Nc1ccccc1 (stereo not given)	-13.1% (inactive)
CCOP(=O)(OCC)C(C)(C)OC(=O)NC#N	-63.5% (inactive)
COc1ccc(NC2=C(C)C(=O)C3=C(C2=O)[C@H](COC(N)=O)[C@]2(OC)[C@@H]4N[C@@H]4CN32)cc1	79.7% (active)
CCCOC(C(=O)OC1CCC2CCC1N2C)(c1ccccc1)c1ccccc1 (stereo not given)	-0.5% (inactive)
C[C@]12CC[C@H](O)C=C1CC[C@@H]1[C@@H]2CC[C@]2(C)C(c3ccc(=O)oc3)CC[C@]12O (stereo not given in full)	-12.9% (inactive)
CC1(C)N=C(N/N=C/c2ccccc2)SP1(=O)NNc1ncccn1 (stereo not given)	0.95% (inactive)
CC(=O)CCC(=O)O	0.55% (inactive)

Compound	growth inhibition
Cc1ccc(NC(=O)C(=O)C2C(=O)NC(=O)NC2=O)c(C)c1	9.75% (inactive)
CCCCC1(CCSC(=S)OCC)C(=O)NC(=O)NC1=O	-12.1% (inactive)
OC(c1ccccc1)C(c1ccccc1)N1CCOCC1 (stereo not given)	4.1% (inactive)
Cc1ccc(OP(=O)(Oc2ccc(C)cc2)Oc2ccc(C)cc2)cc1.Cc1ccc(OP(=O)(Oc2ccc(C)cc2)Oc2ccc(C)cc2)cc1.[Cl][Cr]([Cl])[Cl]	-3.05% (inactive)
O=C(O)C(Cl)C(=O)O	-7.8% (inactive)
CCOP(=O)(OCC)OP(=O)(OCC)OCC	-29.6% (inactive)
CC(=O)C(N)Cc1ccccc1 (stereo not given)	17.2% (inactive)
NC(=O)Oc1cc(OC(N)=O)cc(N(CCCl)CCCl)c1	34% (inactive)
O=C1NC2NC3NC(=O)NC3NC2N1 (stereo not given)	1.85% (inactive)
CN1C2c3ccccc3C3C4c5ccccc5C(C31)C(C2[N+](=O)[O-])N4C (stereo not given)	-30.8% (inactive)
[I][Ni][I].c1ccc([PH+](c2ccccc2)c2ccccc2)cc1.c1ccc([PH+](c2ccccc2)c2ccccc2)cc1	38.4% (inactive)
COc1cc2c(cc1OC)C13CCN4CC5=CCOC6CC(=O)N2C1C6C5CC43O (stereo not given)	-30.9% (inactive)
CCOP(=O)(CC(=O)c1cc2ccccc2[nH]1)OCC	12.6% (inactive)
O=C1NC(=O)C(Cc2cccc(OCc3ccccc3)c2)C(=O)N1	2.2% (inactive)
O=C(COc1ccc(Cl)c(Cl)c1)Nc1ccccc1S(=O)(=O)F	-5.35% (inactive)
CN1C2CCC1CC(OC(=O)/C=C\c1ccccc1)C2 (stereo not given)	-7.7% (inactive)
COC(=O)C(C)N(CCCl)P1(=O)OCCCN1CCCl (stereo not given)	24.8% (inactive)
CC1=C(C)C(=O)O[C@@H]([C@](C)(O)[C@]2(O)CC[C@@]3(O)[C@@H]4C[C@H](O)[C@]5(O)[C@@H](O)C=CC(=O)[C@]5(C)[C@H]4CC[C@]23C)C1	11.2% (inactive)
[CH3][Sn]1([CH3])[O]CC(COc2cc(Cl)c(Cl)cc2Cl)[O]1 (stereo not given)	6.65% (inactive)
CCN1/C(=C/C=C2\CCC(/C=C/c3sc4ccc(Cl)cc4[n+]3CC)=C2N(c2ccccc2)c2ccccc2)Sc2ccc(Cl)cc21	32.2% (inactive)

Reference: PubChem BioAssay (NCI)
